This note sets out measurements from the supplement of paper PMC11417369.

± gives the standard deviation of the averaged measurements. The full ranking holds about 25,000 sequences; the median of “ln(normalized median fluorescence intensity)” is about 7.9, and the highest 2% start at about 11. Only a selection was taken, and the highest values are over-represented in it overall.

In this assay the test system is PfAP2-I AP2 domain 3 (GST-tagged). Kind of assay: gcPBM binding intensity (ln(normalized median fluorescence intensity)); higher = stronger DNA binding. The procedure, abridged: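 Binding intensity is defined as the maximum Masliner-normalised natural-log median intensity across replicate spots for either probe orientation. It was measured on an Agilent 4 × 180k array of primer-extended double-stranded 36-bp intergenic genomic probes and negative controls, to which GST-tagged P. falciparum DNA-binding domains made in E. coli were applied for 1 h in 1× PBS with 1% milk, 0.2 mg/ml BSA, 0.5% salmon testes DNA and 0.03% Triton X-100. Detection was by Alexa488 anti-GST antibody and scanning at 488 nm.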
With “ATATATATATATGTTTATTTATTTGAACGATTGTGG [CACACA_negctrl_site828]”, the “gcPBM binding intensity (ln)” value is 9.4 ± 0.56.
Regarding “TGAACATCATTTTTATGTACACACACATATACGTTG [XGTACX_site3864]”, the “gcPBM binding intensity (ln)” value was found to be 7.96 ± 0.28.
Consider “ATTTTTCTAAAATACTGTACAAAGGTGCATAAAAAG [XGTACX_site4425]”, for which the “gcPBM binding intensity (ln)” value amounted to 11.8 ± 0.87.
Take “TTACTTAATAGACACACACACAAAAAAAAAAAAAAA [CACACA_site6572]”: the “gcPBM binding intensity (ln)” value turned out to be 8.12 ± 0.49.
As for “TTGAAAAATGAGCACACACACAAATACATACATATT [CACACA_site3231]”, the figure is 7.97 ± 0.36; as for “AAGCATATTATAAACACACACTGTATAAAGATATAT [CACACA_site6277]”, 7.66 ± 0.67.
Take TGAAGGATATATTCCGTGCACATATAAATATATACA: the “gcPBM binding intensity (ln)” value turned out to be 11.035 ± 0.007.
As for “TTTTAGTTAATTCATGCATGTAAAGTTTTATTTATA [TGCATGCA_site252]”, the figure is 7.72 ± 0.54; as for “TAATTAAAATTAAGAAGTACATTTTACTTTTAATGC [XGTACX_site5120]”, 7.61 ± 0.63; as for “ACAAAAAAAATAAGCACACATATATATATATATATA [CACACA_site816]”, 9.38 ± 0.36.
Take “ATAGTTACACAATGGTGTACAAGTCAATATATTTCT [XGTACX_site4614]”: the “gcPBM binding intensity (ln)” value was 7.95 ± 0.33.
The result for “AATTGAAAAATCAGCACACACACAAATACATACATA [CACACA_site3232]” reads 8.09 ± 0.4; that for “ACTTTTTATTTTTTACTATATATATATATATATATG [TGCATGCA_negctrl_site463]”, 8.31 ± 0.44; that for “TATGGATAAATAAATACACACATAAATTTAAATATA [CACACA_site1282]”, 7.57 ± 0.61.
Consider “ACATAATATACTATTGTGCACATATATATATATATA [GTGCAC_site9761]”, for which the “gcPBM binding intensity (ln)” value was 10.88 ± 0.085.
The result for “AAATATAAGAAAAAGGTGCTTTTTTTTTTTTTTTTT [GTGCAC_site9700]” reads 9.79; that for “ATAACTTTTTAAAAGACACACATAAGAAAAACAAAA [CACACA_site723]”, 8.08 ± 0.64.
With “TATAAACTTAATTTGAGTACTTAATAATAATTTTGT [XGTACX_site3730]”, the “gcPBM binding intensity (ln)” value came to 7.38 ± 0.47.
As for “TATTTTAAAACAAAAATATAATTTCATAAAAATATA [CACACA_negctrl_site394]”, the figure is 7.2 ± 0.47; as for “TATGATTAATTACCACAATTGACAAAAAAAAAAAAA [CACACA_negctrl_site336]”, 8.13 ± 0.87.
With “TTCATTTTTTGCTTTCAACACACATACAATATATAT [CACACA_site9369]”, the “gcPBM binding intensity (ln)” value came out at 8.01 ± 0.49.
As for TTATAAATTTAAAAAGTGCATAATAATAACAAAAAG, the figure is 11.2 ± 0.67.
In the case of “CACGAACACAAACACAAACACACATCATATATATAT [CACACA_site1322]”, the “gcPBM binding intensity (ln)” value worked out at 9.25 ± 0.16.
Take “GTAGGCATTAAAAAATGTACAAAATATTATGAATTG [XGTACX_site1615]”: the “gcPBM binding intensity (ln)” value came out at 7.65 ± 0.55.
Consider ATTTTATTTTATTAAGTGCAAAAAAAAAAAAAGAAA, for which the “gcPBM binding intensity (ln)” value stood at 10.2 ± 0.32.
The result for TCTCCACCTCTCTTGGTGCGTTATACCCTCGAGGCT reads 11.3 ± 0.54; that for “TCTATAAAGTTCCATACATGCGCCATCATTTATATT [TGCATGCA_site195]”, 7.97 ± 0.79.
